# Measured values as given in PubChem BioAssay (EPA / NIEHS).
# Several values for one entry are separate records, joined by “and”; a condition that tells them apart may be missing. Identical values can stand only once. Activity calls are given as the source filed them. The calls were made as follows: active = hit-call score of the fitted dose curve at least 0.9, where 1 is the maximum; inactive = score below 0.9.
# Assay: CCTE_Shafer_MEA_dev_firing_rate_mean: CCTE's Neural Network Formation Assay for Mean Firing Rate, Shafer Lab (AID 2284031);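 as to AC50: curve fitted for loss of firing so AC50 reflects decreased mean firing rate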
# Method: CCTE_Shafer_MEA_dev assay is conducted using Axion Biosystems 48 well microelectrode array (MEA) plates and Maestro recording system. Each well of the MEA plate contains a grid of 16 microelectrodes embedded in the culture surface. Electrically active cells, such as neurons, can be cultured over the electrodes, and electrical activity in these cells can be recorded extracellularly. The spontaneous firing of neurons is captured from each electrode on a microsecond timescale providing both temporally and spatially precise data. […] The CCTE_Shafer_MEA_dev assay uses primary cultures of rat cortical neurons. Recordings are made on days post-plating 5, 7, 9 and 12. As these cultures mature over time, neural networks develop functional activity and form cohesive networks in which electrical activity can be highly coordinated. CCTE_Shafer_MEA_dev_firing_rate_mean is 1 of 19 assay components of the CCTE_Shafer_MEA_dev assay. It measures the frequency of spikes (action potential firings) as the total number of spikes divided by the length of the recording in a microelectrode array (MEA) using Axion Biosystems Maestro 768 channel amplifier with the AxIS adaptive spike detector. The firing rate is averaged across the active electrodes to report a well-mean value. To collapse across multiple recordings made on days post-plating 5, 7, 9 and 12, the trapezoidal area-under-the-curve of the component is calculated.Data from the assay component CCTE_Shafer_MEA_dev_firing_rate_mean was analyzed into 1 assay endpoint. This assay endpoint, CCTE_Shafer_MEA_dev_firing_rate_mean, was analyzed in the negative analysis fitting direction relative to DMSO as the negative control and baseline of activity. Using a type of functional reporter, gain or loss-of-signal activity can be used to understand electrical activity.
# On the day prior to culture, each well was coated thoroughly with 150 uL of 0.05% polyethyleneimine (PEI, Sigma Cat P3143) in 50 mM HEPES (Sigma Cat H7523) at a pH of 8. The plate was incubated at 37C for one hour. PEI was rinsed out with 500 uL of sterile water three times. Plates were stored at 4C until the day of culture. This culture was plated at a seeding density of 1.5 x 10^5 cells/well on a 48-well MEA plate, prepared as described above. Cells were administered via a 25 uL media/laminin ([…]; Sigma Cat L2020-1MG) drop directly onto the microelectrode array, as adding the cells with the laminin results in better attachment than pre-coating with laminin. After 2 hours, an additional 475 uL of cortical media was added and the cells returned to the incubator. Exposure starts at day 0 of plating and is continued over twelve days of network development until the experiment is terminated. Cells are fed with fresh medium on DIV 5 and 9, following the recordings on those days. The entire volume of media in the well is exchanged and any vehicle or compound treatment is renewed. Complete details are found in OP-NHEERL/ISTD/SBB/TJS/2015-03-r0 (available on request, email shafer.tim@epa.gov). Measurement of the electrical activity is non-invasive, and recordings can be made from the same plate over multiple different days of the culture. In cortical neurons, this allows for the measurement of extracellular action potentials over the period during which networks form in the MEA plate.
Compound,outcome,AC50
O=C(O)C(F)(F)C(F)(F)C(F)(F)C(F)(F)C(F)(F)C(F)(F)C(F)(F)C(F)(F)C(F)(F)C(F)(F)F,inactive,–
O=C(O)C(F)(F)C(F)(F)C(F)(F)C(F)(F)C(F)(F)C(F)(F)F,inactive,–
CC(C)(C)c1cc(O)ccc1O,inactive,–
CCOP(=S)(OCC)Oc1nc(Cl)c(Cl)cc1Cl,–,13.3 µM (active) and 2.98 µM (active) and 12 µM (active)
C=C(C)C(=O)[O][Sn]([CH2]CCC)([CH2]CCC)[CH2]CCC,–,0.00431 µM (active)
CC(=O)[O][Hg][c]1ccccc1,–,0.00554 µM (active)
CCC(=O)C(CC(C)N(C)C)(c1ccccc1)c1ccccc1 (stereo unspecified),–,3.42 µM (active)
ClC1(Cl)C2(Cl)C3(Cl)C4(Cl)C(Cl)(Cl)C5(Cl)C3(Cl)C1(Cl)C5(Cl)C24Cl (stereo unspecified),inactive,–
COP(=O)(OC)O/C(=C\Cl)c1cc(Cl)c(Cl)cc1Cl,inactive,–
Cn1sc(Cl)cc1=O,–,8.69 µM (active)
O=C1C2(Cl)C3(Cl)C4(Cl)C(Cl)(Cl)C5(Cl)C3(Cl)C1(Cl)C5(Cl)C24Cl (stereo unspecified),–,3.94 µM (active)
